aSyn yeast inh = qHTS of alpha-syn Inhibitors; Yeast expressing alpha-synuclein, growth rescue, BacTiter-Glo, 24 h; Potency, µM (titrated, usually from 46.1 µM), for the others: at the top dose growth rescue (activation), most hits filed as activators; 0.14% of 370,000 active; AID 652106, 2013; note: % of control where 0% means no effect; nearly all actives have a fitted effect of over 65% in size
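Galactose-induced alpha-syn yeast (OD600=0.02, raffinose-pregrown) + pinned cpd, 24 hr, 30 deg C; growth by BacTiter-Glo luminescence. Growth restoration scores as activation.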
Mito fusion act = qHTS Assay for Small Molecule Inhibitors of Mitochondrial Division or Activators of Mitochondrial Fusion; Potency, µM (titrated, usually from 46.1 µM), for inactives: top-dose growth rescue (activation), actives largely listed as activators; S. cerevisiae fusion-defective mutant growth rescue, CellTiterGlo 48 h; 0.23% of 320,000 active; note: % of control where 0% means no effect; nearly all actives have a fitted effect of over 45% in size
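S. cerevisiae fusion-defective temperature-sensitive mutants (e.g. fzo1-1, mgm1-5) grown 48 h at 37C in YPEG (ethanol/glycerol non-fermentable) medium with 23 nl compound per well; growth rescue read as CellTiterGlo luminescence.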
FUS suppressor = qHTS for Suppressors of FUS Proteinopathy: Primary screen using FUS-linked yeast assay. AID 1347120, 2019. S. cerevisiae FUS-expressing, growth rescue, OD600, 24 h. 0.24% of 390,000 active. Potency, µM (doses to about 76.6 µM), actives largely listed as activators;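 note: plate controls were DMSO vehicle for no effect and reference control for full effect; nearly all actives have a fitted effect of over 55% in size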
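Compound concentration series was pinned onto galactose-induced FUS-expressing yeast seeded at OD 0.005. Plates sat 24hr at 30C; absorbance at 600 nm gave growth. DMSO served as background control.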
TDP43 rescue = qHTS of TDP-43 Inhibitors | TDP-43 expressing yeast growth rescue, BacTiter-Glo, 24 h | 1.8% of 410,000 active | AID 652104, 2013 | Potency, µM (titrated, usually from 46.1 µM), without a hit: top-dose growth rescue (activation), usual class: activators; note: % of control where 0% means no effect; nearly all actives have a fitted effect of over 50% in size
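In this qHTS, compounds that restore growth of yeast expressing TDP-43 appear as activators. Cells (OD600=0.02, galactose medium, raffinose-pregrown) are incubated with compound 24 hr at 30 deg C and growth is quantified by BacTiter-Glo.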
Abeta rescue = qHTS for compounds that reverse cellular toxicity of Amyloid beta (A-beta) peptide in yeast: Primary Screen; Potency, µM (top dose mostly 46.1 µM), usual class: activators; AID 1347071, 2019; yeast expressing A-beta42, growth rescue, OD600, 48 h; response scale: 0% DMSO, 100% iron-clioquinol control; 0.063% of 410,000 active; note: nearly all actives have a fitted effect of over 55% in size
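Yeast growth medium received pinned compounds, then yeast cells expressing toxic A-beta were added; plates incubated at 30 C for 48 hr. Growth read as absorbance at 600 nm, normalized to DMSO and equimolar FeCl3 plus clioquinol controls.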
* hit, by the source's call; i = inactive; ? = inconclusive; · = no result shown; ! = repeats disagree; [ ] = remark or other dose. Sampled rows, rich in hits. Any-hit rate of the full collection: about 2.2%. Calls come from the whole dose curve; as a rule, active = well fitted curve in the direction sought with a large enough effect; inconclusive = small, poorly fitted or top-dose-only effect, or another doubt; inactive = no such curve, though single readings can be large; an effect the other way counts as inactive or inconclusive. Potency is the fitted concentration of half-maximal effect.

SMILES	aSyn yeast inh	Mito fusion act	FUS suppressor	TDP43 rescue	Abeta rescue
CC1Cc2ccccc2N1C(=S)Nc1ccc(S(N)(=O)=O)cc1 (stereo not given)	3.0%	-5.8%	·	?	i
O=C(N/N=C/c1ccc(Cl)cc1)Nc1ccccc1	11.7%	-6.7%	i	2.82µM*	i
O=C(Nc1ccccc1)Nc1c(-c2ccc(F)cc2)nc2ncccn12	·	·	i	·	·
CC(C)Oc1ccc(C(=O)/C(=C\c2cccs2)c2nc3ccccc3o2)cc1	0.3%	10µM*	i	8.0%	i
COc1ccc(-c2nn(C)c3sc(C(=O)N4CCN(c5ccccc5F)CC4)cc23)cc1OC	·	·	i	20µM*	i
CCOC(=O)c1c(C)n(C)c2ccc(OCC(O)CN3CCCCCC3)cc12 (stereo not given)	1.7%	2.3%	i	-12.9%	i
CC(=O)c1nn(-c2ccc(Cl)cc2)cc1C(=O)c1ccccc1	1.9%	·	i	-2.3%	i
CN(C(=O)c1cccc(Nc2ccc(-c3ccc4c(c3)OCCO4)nn2)c1)C1CCCCC1	16.0%	?	25.1µM*	21.6%	i
Cc1cc(S(=O)(=O)Nc2cc3c(cc2Cl)n(C)c(=O)c(=O)n3C)ccc1F	·	·	i	0.1%	i
CCCc1cc(N2CCN(c3ccccc3F)CC2)n2cnnc2n1	·	·	i	20µM*	i
Cc1ccc(C2=Nc3ccccc3N(C(=O)c3ccccc3)C(C)C2)cc1 (stereo not given)	-6.6%	20µM*	·	24.8%	i
COC(=O)/C(=C1/Oc2ccc(C(C)(C)C)cc2S1)C(F)(F)F	5.9%	-2.0%	i	12.7%	i
Cc1cccc(C(=O)NC(=S)NNC(=O)c2cccs2)c1	-5.9%	-5.4%	·	?	i
CCCCC(=O)NC(c1cccs1)c1cc(Cl)c2cccnc2c1O (stereo not given)	22.4µM*	-2.0%	i	0.0%	?
COc1cccc(NC(=O)COc2cc(O)c3c(c2)OC(C)(C)CC3=O)c1	1.2%	8.1%	i	17.8µM*	i
Cc1cccc(/C(N)=N/OC(=O)Cc2cccc3ccccc23)c1	-29.1%	4.2%	i	11.2µM*	i
COC(=O)c1ccc2nc3c(cc2c1)[C@@H]1CCN2C(=O)CCC[C@H](C3)[C@H]12	-0.8%	·	i	16.7%	i
COc1ccc2c(c1)C(=NO)c1cc(OC)ccc1-2	-5.0%	-8.1%	i	11.2µM*	i
Cc1ccc2oc(-c3cccc(NC(=O)c4sc5c([N+](=O)[O-])cccc5c4Cl)c3)nc2c1	·	·	i	11.7%	i
CCOC(=O)c1c(N)sc2c1CCC1C(=O)N(C3CCCCC3)C(=O)C21 (stereo not given)	0.1%	11.5%	28.2µM*	-14.6%	i
Cc1cc(C)c(S(=O)(=O)N2CCN(C(=O)CN3C(=O)NC4(CCCC4)C3=O)CC2)c(C)c1	3.5%	-1.5%	·	4.3%	i
CC(C)c1ccc([C@@H]2O[C@H](CCc3ccccc3)Cc3[nH][nH]c(=O)c32)cc1	1.5%	·	?	15.8µM*	i
COc1ccccc1NC(C)C(=O)c1c[nH]c2ccccc12 (stereo not given)	-13.5%	·	·	·	·
CCOC(=O)c1c(NC(=O)C2C3C=CC(CC3)C2C(=O)O)sc(C)c1CC (stereo not given)	-4.2%	7.08µM*	i	0.0%	i
Cc1cc(C)cc(NC(=O)CSc2c(C(C)C)cnc3c2c(=O)n(C)c(=O)n3C)c1	·	·	i	?	i
SMILES	aSyn yeast inh	Mito fusion act	FUS suppressor	TDP43 rescue	Abeta rescue
NCCCN(Cc1ccc(Cl)c(Cl)c1)c1ccccn1	-0.8%	·	·	·	·
COc1ccc(C2c3cc(OC)c(OC)cc3CC(=O)N2c2ccc(C)cc2)cc1 (stereo not given)	·	·	?	12.8%	i
Cc1ccccc1OCc1nc2ccccc2n1C	-15.7%	-15.0%	i	17.8µM*	i
CCOC(=O)C1=C(Cc2ccc(C)cc2)C(=O)c2ccccc2C1=O	·	-1.6%	·	·	·
COc1ccc2[nH]c3c(c2c1)CCN1C(=O)C(CC(=O)NCC24CC5CC(CC(C5)C2)C4)C[C@H](C(=O)N(C(C)C)C(C)C)[C@@]31C (stereo not given in full)	-15.1%	·	?	11.2µM*	i
Cc1cc2cc(C)c3nnc(SCc4ccccn4)n3c2cc1C	3.8%	-5.4%	i	0.1%	i
COc1ccc(NC(=O)c2c(C)nn(-c3ccccc3)c2Cl)cc1	-6.7%	1.0%	i	21.8%	i
CCN(CCO)c1ncnc2c1sc1nc(CC(C)C)c3c(c12)CC(C)(C)OC3	2.3%	-5.6%	?	17.8µM*	i
CCCNC(=O)c1ccc(COc2cccc3ccccc23)o1	-7.9%	27.4%	i	17.8µM*	i
CC(C)(C)C(=O)Nc1nnc(COc2ccc(Cl)cc2)s1	25.6%	7.4%	i	11.2µM*	?
Cc1cc(C)c(OCC(=O)NCC2COc3ccccc3O2)c(C)c1 (stereo not given)	10.1%	22.4%	i	19.3%	i
Cc1ccc(CC(=O)NCC(O)c2ccccc2)cc1 (stereo not given)	10.9%	1.1%	i	-29.5%	i
Cc1ccc(O)c(Sc2cc(C)ccc2O)c1	?	28.4%	i	22.4µM*	?
CCCNC(=O)C1(C)CCN(C(=O)c2cccc(C(F)(F)F)c2)C1 (stereo not given)	-3.6%	·	i	12.8%	i
COc1ccc(-c2oc3c(c2C#CC2(O)CCCCC2)C(OC(C)=O)CCC3)cc1 (stereo not given)	20.3%	·	?	20µM*	i
COc1ccc(C(=O)/C=C/c2ccc(OC)c(O)c2)c(F)c1	-3.7%	5.1%	·	22.4µM*	i
Cc1cc2cc3c(cc2nc1SCC(=O)O)OCCO3	-0.7%	4.7%	i	9.3%	i
Cc1cc(NC(=O)c2ccc(F)cc2)n(-c2ccccn2)n1	1.7%	5.9%	i	15.8µM*	i
CC(=O)Nc1nc2ccc(Br)cc2s1	-18.3%	9.6%	i	12.6µM*	i
COc1ccc(-c2csc(NC(=O)Cc3ccccc3F)n2)cc1OC	-36.0%	25.9%	i	?	i
CCOC(=O)Cn1c(=O)oc2cc(S(=O)(=O)N3CCN(c4cc(C)ccc4C)CC3)ccc21	·	·	i	10.7%	i
O=C(Cc1ccc(Cl)cc1)NCC(c1cccs1)S(=O)(=O)c1ccc(F)cc1 (stereo not given)	·	·	?	35.5µM*	i
